A selection: hits, their analogues and other compounds. The true share with any hit is near 2.9%.
Nrf2 inh = Nrf2 qHTS screen for inhibitors | Potency, µM (highest dose often 46 µM), without a hit: top-dose activity change, negative = inhibition, actives largely listed as inhibitors | 2.1% of 360,000 active | A549 ARE-Fluc reporter, luciferase luminescence, 18-24 h; note: % is set by controls: 0 for no effect and ±100 for the full control effect; nearly all actives have a fitted effect of over 60% in size
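Two sequential reads on A549 ARE_Fluc cells exposed to compound for 18-24 h: a CellTiter-Fluor fluorescence read for viability, then a luciferase luminescence read for Nrf2/ARE activity.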
Nrf2 activator = qHTS of Nrf2 Activators | 0.31% of 410,000 active | Potency, µM (highest dose often 46.1 µM), for the others: top-dose activation, most hits filed as activators | AREc32 ARE-luciferase reporter (MCF7-derived line), luminescence, 24 h; note: % of control where 0% means no effect; nearly all actives have a fitted effect of over 65% in size
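Each well held 1000 AREc32 cells, which were incubated with compound for 24 hr at 37 deg C after overnight attachment, and ARE reporter activity was quantified by firefly luciferase luminescence.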
ATXN2 expr inh = Primary qHTS for Inhibitors of ATXN expression; Potency, µM (doses to about 57 µM), for inactives: at the top dose activity change, negative = inhibition, actives largely listed as inhibitors; HEK-293 ATXN2-luciferase reporter, luminescence, 24 h; 0.72% of 360,000 active; AID 1745845, 2022; note: % is set by controls: 0 for no effect and ±100 for the full control effect; nearly all actives have a fitted effect of over 55% in size
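ATXN2-luciferase reporter cells (luciferase flanked by upstream and downstream ATXN2 gene portions) were treated 24 h at 37 °C with compounds at up to 57 uM. SteadyGlo luminescence gave expression; GF-AFC fluorescence gave viability.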
A549 tox = Nrf2 qHTS screen for inhibitors: counterscreen for cytotoxicity; Potency, µM (doses to about 46 µM), for inactives: top-dose activity change, negative = cytotoxicity, actives largely listed as inhibitors; 0.16% of 390,000 active; A549 ARE-Fluc cells, CellTiter-Fluor viability, 18-24 h; note: % is set by controls: 0 for no effect and ±100 for the full control effect
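A549 ARE_Fluc cells in 5% FBS OPTI-MEM were exposed to compounds in concentration-response for 18-24 h at 37 deg C. Viability was read by CellTiter-Fluor fluorescence (Ex 405/Em 525) after 30 min, before the luciferase read.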
ATXN viability = Viability Counterscreen for Primary qHTS for Inhibitors of ATXN expression; Potency, µM (titrated, usually from 56.7 µM), hits mostly cytotoxic; 0.49% of 400,000 active; AID 651635, 2014; S2 cells (HEK-293 line with an ATXN2-luciferase reporter) viability, CellTiter-Fluor protease fluorescence, 24 h; note: nearly all actives have a fitted effect of over 40% in size
The depositor's hits bear a star; [ ] = remark or other dose. Calls come from the whole dose curve; as a rule, active = well fitted curve in the direction sought with a large enough effect; inconclusive = small, poorly fitted or top-dose-only effect, or another doubt; inactive = no such curve, though single readings can be large; an effect the other way counts as inactive or inconclusive. Potency is the fitted concentration of half-maximal effect.

`O=C(NCC(c1cccnc1)N1CCc2ccccc21)c1cccc(F)c1` (configuration not stated) gave Nrf2 inh inconclusive, Nrf2 activator 2.5% and A549 tox -2.9%.
CC(=O)N1c2ccc(S(=O)(=O)N3CCC(C(=O)Nc4cccc(F)c4)CC3)cc2CC1C (configuration not stated) was read as Nrf2 inh 16.4µM*, Nrf2 activator 2.0%, ATXN2 expr inh -25.9%, A549 tox -8.7% and ATXN viability inactive.
C[C@@]12CCC(=O)C=C1CC[C@@H]1[C@@H]2[C@H](O)C[C@]2(C)[C@@H]1CC[C@]2(O)C(=O)CO was read as ATXN viability inactive.
`COC(=O)c1scc(C)c1NC(=O)c1ccccc1F` gave Nrf2 inh inconclusive, Nrf2 activator 12.6µM*, A549 tox 2.4% and ATXN viability inactive.
Screening CCc1cccc(C)c1NC(=O)CCCSc1nc2ccccc2s1 returned Nrf2 inh inconclusive, Nrf2 activator 2.6%, ATXN2 expr inh 0.0%, A549 tox -0.1% and ATXN viability inactive.
`O=C1C=C(Nc2ccccc2)c2ccccc2C1=O` gave Nrf2 inh 20.6µM*, Nrf2 activator -2.0%, ATXN2 expr inh inconclusive, A549 tox inconclusive and ATXN viability 28.2µM*.
`O=c1c2ccccc2sn1-c1ccccc1` gave Nrf2 inh 7.5%, Nrf2 activator inconclusive, ATXN2 expr inh inconclusive and A549 tox -11.5%.
`C=CCSc1nc2ccccc2n1C(=O)/C=C/c1cc(OC)c(OC)c(OC)c1` gave Nrf2 inh inconclusive, Nrf2 activator inconclusive, ATXN2 expr inh 10µM*, A549 tox inconclusive and ATXN viability 3.55µM*.
Screening Cc1cc(C(=O)Nc2cccc(F)c2)c2c(C)nn(-c3cccc(Cl)c3C)c2n1 returned Nrf2 inh -21.5%, Nrf2 activator -0.4%, ATXN2 expr inh -5.2%, A549 tox -0.8% and ATXN viability inactive.
COc1c(C)cccc1C(=O)Nc1ccc(N2CCN(C(=O)c3ccccc3C)CC2)cc1 was read as Nrf2 inh 20.6µM*, Nrf2 activator -1.2%, ATXN2 expr inh 20µM*, A549 tox -14.2% and ATXN viability inconclusive.
`CNC(=S)N1CCN(c2nc(-c3cccc(OC)c3)cs2)CC1` gave Nrf2 inh 18.4µM*, Nrf2 activator 6.4%, ATXN2 expr inh -23.5%, A549 tox -3.9% and ATXN viability inactive.
CC(NC(=O)/C(C#N)=C/c1ccc(C(=O)O)cc1)c1ccccc1 (configuration not stated) was read as Nrf2 inh -25.0%, Nrf2 activator 3.2%, ATXN2 expr inh -11.2%, A549 tox -10.9% and ATXN viability inactive.
`CC(=O)c1ccc(NC(=O)CSc2nc(=O)n(Cc3ccccn3)c3c2CCC3)cc1` gave Nrf2 activator 4.4%, ATXN2 expr inh -8.7%, A549 tox -0.4% and ATXN viability inactive.
For O=C(NCc1cccnc1)C1CCN(Cc2cc3ccccc3n2Cc2cccc(Cl)c2)CC1 the results were Nrf2 activator -0.6%, ATXN2 expr inh inconclusive, A549 tox -12.2% and ATXN viability inconclusive.
For Cc1sc(N)nc1-c1cccc([N+](=O)[O-])c1 the results were Nrf2 inh -23.2% and A549 tox -0.4%.
Screening COc1cc(/C=N/NC(=O)c2cc(-c3ccccc3)sc2N)cc(OC)c1OC returned Nrf2 inh 16.4µM*, Nrf2 activator 4.6%, ATXN2 expr inh -30.9%, A549 tox -12.3% and ATXN viability inconclusive.
For Cc1ccc(CN2CCOc3ccc(CN4CCC(O)(c5cccnc5)CC4)cc3C2)cc1 the results were ATXN viability inactive.
For O=C(O)c1ccc(COc2ccc3ccccc3c2/C=C2/NC(=O)N(Cc3ccc(F)cc3)C2=O)cc1 the results were Nrf2 inh 20.6µM*, Nrf2 activator 5.1%, ATXN2 expr inh -1.1% and A549 tox -27.1%.
For O=S(=O)(c1cccc(C(F)(F)F)c1)N1CCC(Oc2ccc(-n3cnnn3)cc2)CC1 the results were Nrf2 inh 18.4µM*, Nrf2 activator 0.2% and A549 tox inconclusive.
CCCCN1CC(c2nc3ccccc3n2CCCCOc2c(C)cccc2C)CC1=O (configuration not stated) was read as Nrf2 inh inconclusive, Nrf2 activator -3.9%, ATXN2 expr inh 22.4µM*, A549 tox 6.6% and ATXN viability inconclusive.
`Cc1ccccc1CS(=O)(=O)c1nnc([C@H](Cc2ccccc2)NC(=O)OC(C)(C)C)o1` gave Nrf2 inh 23.1µM*, Nrf2 activator -0.6%, ATXN2 expr inh inconclusive and A549 tox -5.9%[1.84 µM].
`CN1CCN(C(c2ccc(C(F)(F)F)cc2)c2ccc3cccnc3c2O)CC1` (configuration not stated) gave Nrf2 inh -29.3%, Nrf2 activator 4.0%, ATXN2 expr inh 7.94µM*, A549 tox -8.2% and ATXN viability inconclusive.
Cc1cc(C)c(C(=O)/C=C/c2ccc(C(C)C)cc2)c(=O)[nH]1 was read as Nrf2 inh 18.4µM*, Nrf2 activator -1.0%, ATXN2 expr inh inconclusive, A549 tox -19.3% and ATXN viability inconclusive.
OC[C@@H]1CN(Cc2ccc(-c3ccccc3)cc2)C[C@H](n2cnc3c(NC4CCC4)ncnc32)O1 was read as Nrf2 activator -0.3%, ATXN2 expr inh inconclusive and ATXN viability 17.8µM*.
Cc1cc(C(=O)NCC2CCC3(CCN(Cc4ccc(-c5ccccc5)cc4)CC3)O2)n(C)n1 (configuration not stated) was read as ATXN viability inactive.
`Cc1cccc(C)c1OCCCCn1c(C2CC(=O)N(c3ccc(F)cc3)C2)nc2ccccc21` (configuration not stated) gave Nrf2 inh 20.6µM*, Nrf2 activator -0.3%, ATXN2 expr inh -12.1%, A549 tox inconclusive and ATXN viability inconclusive.
For Cc1ccc(SCc2nc(-c3ccc(C(=O)NCCc4ccc(Cl)cc4)cc3)oc2C)cc1 the results were Nrf2 inh inconclusive, Nrf2 activator -0.2%, ATXN2 expr inh -8.1%, A549 tox -0.1% and ATXN viability inactive.
CC(=O)c1sc2nc(-c3cccs3)cc(C(F)(F)F)c2c1N was read as Nrf2 inh 10.1%, Nrf2 activator 6.31µM*, ATXN2 expr inh -3.5%, A549 tox 11.5% and ATXN viability inactive.
O=C(NCCc1ccccn1)C1CC12CCN(C(=O)c1ccc(F)cc1Cl)CC2 (configuration not stated) was read as ATXN viability inactive.
Screening CCOc1cc2[nH]c(=O)n(Cc3ccc(C(=O)N4CCN(c5ccccc5)CC4)cc3)c(=O)c2cc1OCC returned Nrf2 activator -0.8%, ATXN2 expr inh 3.8%, A549 tox 11.0% and ATXN viability inactive.
